# From the supplement of paper PMC10981050
# Where “and” joins values, the source holds several entries; their conditions need not be identical. Equal values may be shown once.
# What was measured:
# Test in all cases: cell viability relative to vehicle control; higher = less cytotoxic
# Conditions in all cases: 10 µM
# [1] = system: K562
# Method in brief: (§1)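 Each screen used CRISPR-edited mutant and wild-type clones from four leukaemia lines. Compounds were acoustically dispensed at a single 10 µM dose, and CellTiter-Glo luminescence was read after 48 h with the supernatant first removed. Viability was analysed in Genedata Screener and given as percent of the on-plate vehicle control.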
# [2] = system: MARIMO
# Method in brief: as §1
# [3] = system: MOLM14
# Method in brief: as §1
# [4] = system: OCI-AML2
# Method in brief: as §1
Structure (SMILES),cell viability ([1]; SRSF2 genotype: SRSF2 P95H/wt),cell viability ([1]; SRSF2 genotype: SRSF2 wt/wt) [%],cell viability ([2]; SRSF2 genotype: SRSF2 P95H/wt) [%],cell viability ([2]; SRSF2 genotype: SRSF2 wt/wt) [%],cell viability ([3]; SRSF2 genotype: SRSF2 P95H/wt) [%],cell viability ([3]; SRSF2 genotype: SRSF2 wt/wt) [%],cell viability ([4]; SRSF2 genotype: P95H/wt) [%],cell viability ([4]; SRSF2 genotype: wt/wt) [%]
Cc1ccc(NC(=O)c2ccc(CN3CC[C@H](N(C)C)C3)c(C(F)(F)F)c2)cc1Nc1nccc(-c2cncnc2)n1 [Bafetinib (INNO-406)],1.12% and 1.27%,4.57,54.6,43.2,49.9,49,23.6,30.4
O=C(O)CSc1nnc(Br)n1-c1ccc(C2CC2)c2ccccc12 [Lesinurad],98.3% and 93.5%,97.5,95.1,108,98.7,101,96.9,100
C/C1=C2N=C(/C=C3N=C(/C(C)=C4\[N-]C(C(CC(N)=O)C4(C)CCC(=O)NCC(C)OP(=O)([O-])OC4C(CO)OC(n5cnc6cc(C)c(C)cc65)C4O)C4(C)N=C1C(CCC(N)=O)C4(C)CC(N)=O)C(CCC(N)=O)C\3(C)C)C(CCC(N)=O)C/2(C)CC(N)=O.[CH3-].[Co+3] (stereo not given) [Methylcobalamin],89.6% and 88.5%,101,88.4,88.6,90.8,94.3,95.2,97
C[C@H]1CN(C[C@H](Cc2ccccc2)C(=O)NCC(=O)O)CC[C@@]1(C)c1cccc(O)c1 [Alvimopan dihydrate],110% and 102%,101,98.5,112,102,103,94.9,99.2
CC(=O)Oc1cccc2ccccc12 [1-Naphthyl acetate],90.4% and 85.3%,95.8,92.4,97.5,93.7,93.8,93.3,90.8
O=C(O)c1ccc(N2C(=O)C(=Cc3ccc(-c4ccc([N+](=O)[O-])cc4)o3)C=C2c2ccccc2)cc1,86.8% and 85.4%,84.5,104,108,82.2,94,97.9,98.2
OC[C@H]1O[C@@H](O[C@@H]2OC=C[C@H]3[C@H](O)[C@@H]4O[C@]4(CO)[C@@H]23)[C@H](O)[C@@H](O)[C@@H]1O [Catalpol],106% and 108%,104,103,115,99.9,105,96.7,106
C/C=C(/C)C(=O)OC(=O)/C(C)=C\C [Angelic anhydride],98.7% and 106%,113,101,101,103,107,102,100
O=C(Nc1cccc(Nc2ncc(Br)c(NCCc3cnc[nH]3)n2)c1)N1CCCC1,46.5% and 64.2%,47.1,49.8,45.4,5.3,3.38,4.66,10.9
O=C(Nc1ccccc1-c1cn2c(CN3CC[C@@H](O)C3)csc2n1)c1ccc2ccccc2c1,23.9% and 46%,39.3,57.1,65,72.4,80.5,65.3,64.4
Cc1ncc(COP(=O)(O)O)c(C=O)c1O [Pyridoxal 5-phosphate monohydrate],97.8% and 103%,101,91.2,107,99.2,102,101,101
O=C(C=Cc1cccnc1)c1ccncc1,81.1% and 89%,77.7,64.4,62.8,19.3,18.4,16.8,28.9
Cc1cc(C)c2c(c1)[C@@H](N(Cc1cc(C(F)(F)F)cc(C(F)(F)F)c1)c1nnn(C)n1)CCCN2C[C@H]1CC[C@H](C(=O)O)CC1,89% and 90.3%,90.1,104,114,95.4,98.7,101,116
OCc1cc([C@@H](O)CNCCCCCCOCCOCc2c(Cl)cccc2Cl)ccc1O [Vilanterol Trifenate],85% and 94.3%,87,79.5,86.2,72.8,82.9,73.9,76.3
CCS(=O)(=O)c1cccc(-c2cc(C(=O)NC3CCN(C)CC3)c(C)c3[nH]c4ncc(C)cc4c23)c1,29% and 32.2%,21.9,11.9,7.33,2.91,2.2,4.55,11.1
CCCC(CCC)C(=O)O [Divalproex sodium],105% and 102%,103,101,111,105,105,93.3,108
CC1=NN(c2ccccc2)C(=O)C1 [Edaravone (MCI-186)],107% and 105%,107,111,108,96.3,109,116,103
C#Cc1cccc(Nc2ncnc3cc(OC)c(OCCCCCCC(=O)NO)cc23)c1,1.25% and 12.2%,3.12,9.16,8.09,1.03,0.53,1.68,2.66
COC(=O)[C@H](CCSC)NC(=O)c1ccc(NC[C@@H](N)CS)cc1-c1ccccc1,104% and 105%,110,77.4,78.5,83.4,90.1,113,113
CC(=O)CCc1ccc(OC(C)=O)cc1 [Pherocon (4-(4-Acetoxyphenyl)-2-butanone)],111% and 109%,119,103,107,109,108,119,116

Structure (SMILES),cell viability ([1]; SRSF2 genotype: SRSF2 P95H/wt),cell viability ([1]; SRSF2 genotype: SRSF2 wt/wt) [%],cell viability ([2]; SRSF2 genotype: SRSF2 P95H/wt) [%],cell viability ([2]; SRSF2 genotype: SRSF2 wt/wt) [%],cell viability ([3]; SRSF2 genotype: SRSF2 P95H/wt) [%],cell viability ([3]; SRSF2 genotype: SRSF2 wt/wt) [%],cell viability ([4]; SRSF2 genotype: P95H/wt) [%],cell viability ([4]; SRSF2 genotype: wt/wt) [%]
CC1CNc2c(cccc2S(=O)(=O)N[C@@H](CCCNC(=N)N)C(=O)N2CC[C@@H](C)C[C@@H]2C(=O)O)C1 (stereo not given in full) [Argatroban Monohydrate],103% and 94.3%,96.2,96.9,103,97.8,106,93.6,94
CC1=C[C@H]2[C@@H](CC1)[C@H](C)CC[C@H]2[C@@H](C)C(=O)O [Dihydroartemisinic acid],99.8% and 91.7%,99.6,101,104,94.6,101,98.5,109
CC1(C)CC[C@]2(C(=O)O[C@@H]3O[C@H](CO[C@@H]4O[C@H](CO)[C@@H](O)[C@H](O)[C@H]4O)[C@@H](O)[C@H](O)[C@H]3O)CC[C@]3(C)C(=CC[C@@H]4[C@@]5(C)CC[C@H](O[C@@H]6OC[C@H](O)[C@H](O)[C@H]6O)[C@@](C)(CO)[C@@H]5CC[C@]43C)[C@@H]2C1 [Akebia saponin D],107% and 101%,103,105,113,103,108,96.4,106
CN1CCN(CCCNc2ncc(Cl)c(-c3cc4c(C(=O)NC5CC5)cccc4s3)n2)CC1,97.4% and 98.7%,93.2,81.4,85.8,58.8,79.9,68.8,72.7
COC(=O)C1=CC[C@@]23CC[C@@H]([C@@](C)(/C=C/C=C(\C)C(=O)O)OC2=O)[C@@]3(OC(C)=O)CC1 [Pseudolaric Acid B],18.7% and 39.2%,33.1,6.72,9.79,15.9,3.39,8.39,11.6
COCCc1ccc(OCC(O)CNC(C)C)cc1 (stereo not given) [Metroprolol succinate],103% and 108%,105,100,110,99.5,107,113,108
O=S(=O)(c1ccc2c(c1)C(=NO)c1cc(S(=O)(=O)N3CCCCC3)ccc1-2)N1CCCCC1,0.51% and 0.55%,0.51,3.1,0.51,0.31,30.1,0.87,0.36
CC(C)=CCCC(C)(OC1OC(COC2OCC(O)C(O)C2O)C(O)C(O)C1O)C1CCC2(C)C1C(O)CC1C3(C)CCC(OC4OC(CO)C(O)C(O)C4O)C(C)(C)C3CCC12C (stereo not given) [Gynostemma Extract],100% and 107%,102,108,111,101,102,110,98
O=C(Nc1ccccc1)N1CCN(c2nc(-c3ccccc3)ns2)CC1,79.1% and 89.2%,91.6,87,92.7,90.5,99,62.7,70.3
CCCC(=O)Nc1cccc(NC(=O)c2ccccc2Br)c1,92.9%,95.5,97.8,96.5,102,100,95.7,95
CN1C(=O)[C@@H](NC(=O)c2cc(Cc3ccccc3)on2)COc2ccccc21,105% and 100%,105,98.9,102,110,110,99.6,99.8
O=C1c2ccccc2C(=O)C1c1ccccc1 [Phenindione (Rectadione)],103% and 98.4%,105,105,104,107,106,101,113
C[C@H]1CNC(=O)c2cnn3ccc(nc23)N[C@H](C)c2cc(F)ccc2O1,14.4% and 36.7%,18,48.6,51.6,9.21,5.47,8.06,19.4
CCOP(=O)(OCC)C(=Cc1cc(C(C)(C)C)c(O)c(C(C)(C)C)c1)P(=O)(OCC)OCC,77.8% and 87.5%,84.6,90.4,93,88.8,71.6,90.9,97
COCCCc1sc(-c2ccccc2)nc1C(=O)Nc1ccccc1-c1nc2cc(CN3CCCC3)cnc2s1,75.7% and 55.8%,76.6,82.7,83.6,76.7,92.5,52.1,76.2
O=C(O)c1cc(/N=N/c2ccc(S(=O)(=O)Nc3ccccn3)cc2)ccc1O [Sulfasalazine (Azulfidine)],99% and 96.4%,94.4,96.3,101,93.7,98.9,96.4,103
CC(C)=CCC[C@](C)(O[C@@H]1O[C@H](CO[C@@H]2O[C@H](CO)[C@@H](O)[C@H](O)[C@H]2O)[C@@H](O)[C@H](O)[C@H]1O)[C@H]1CC[C@]2(C)[C@@H]1[C@H](O)C[C@@H]1[C@@]3(C)CC[C@H](O[C@@H]4O[C@H](CO)[C@@H](O)[C@H](O)[C@H]4O)C(C)(C)[C@@H]3CC[C@]12C [Gypenoside XVII],112% and 100%,109,108,103,110,106,106,106
CCOc1ccc(Cc2cc([C@@H]3O[C@H](SC)[C@@H](O)[C@H](O)[C@H]3O)ccc2Cl)cc1 [Sotagliflozin (LX4211)],84.2% and 86%,81.4,86.3,97.3,89.7,89.5,88.6,96.9
Nc1ncc(-c2ccnc(Nc3ccncc3)n2)c(CC2CC2)n1,69% and 73.7%,74.2,69.8,66.9,44.8,43.8,43.3,45.2
N#CC[C@H](C1CCCC1)n1cc(-c2ncnc3[nH]ccc23)cn1,87.3% and 90%,97.7,78,91,68.8,82.6,60.7,57.9
